Assay results reported in PubChem BioAssay AID1508642 (National Center for Advancing Translational Sciences (NCATS), 2021).
About 200 (0.47%) of roughly 43,000 compounds were called active. A call without a number means that no potency is given here. Not shown: some 12% with an inconclusive outcome. The sample holds actives, similar compounds and a random draw of the others, so the mix is not that of the screen. Calls follow the shape of the dose curve; as a rule, active = well fitted cell-killing curve with a large enough effect; inconclusive = small, poorly fitted or top-dose-only effect, or effect the other way; inactive = flat fitted curve, though single readings scatter.

Assay: Cell viability qHTS assay in S16 Pmp22-F2sN cells; also: nearly all actives have a fitted effect of over 65% in size
Details: S16 Pmp22-F2sN Schwann cells viability, CellTiter-Glo, 24 h; series mostly up to 57.5 µM
Outline: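 Viability was measured by CellTiter-Glo luminescence (15 min, room temperature). This followed 24 h at 37 °C of compound exposure (23 nL pin transfer) in S16 Pmp22-F2sN Schwann cells, 500-1,000 per well.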
Potency is read from the fitted curve at half-maximal effect.

| SMILES | Potency |
| --- | --- |
| Cc1ccc(Cn2c(=O)n(Cc3nc(-c4ccccc4)no3)c(=O)c3cc4c(cc32)OCO4)cc1 | inactive |
| O=C(NC1CC(=O)N(c2ccc(F)cc2)C1)C1CCCCC1 (centres undefined) | inactive |
| CCc1nnc(SCc2c(F)cccc2Cl)c2cc3sccc3n12 | inactive |
| CCOc1cccc2c1N[C@@H](c1ccc(C(=O)O)cc1)[C@H]1CC=C[C@@H]21 | inactive |
| CCN(CC)S(=O)(=O)c1ccc2c(c1)N(CC(=O)NCc1ccccc1)C(=O)CS2 | inactive |
| Cc1ccc2c(=O)c(C(=O)c3ccc(F)cc3)cn(CC(=O)NC3CCCCC3)c2n1 | inactive |
| CCOc1ccccc1CNC(=O)c1cnc2c(-c3ccc(OCC)c(OCC)c3)c(C)nn2c1C | inactive |
| CSCCC(NS(=O)(=O)c1ccc2c(c1)oc(=O)n2C)C(=O)NCc1ccccc1 (centres undefined) | inactive |
| COc1cc(C(=O)N(Cc2ccc(C(C)C)cc2)C2CCS(=O)(=O)C2)cc(OC)c1OC (centres undefined) | inactive |
| Cc1ccc(-c2cc(-c3coc4ccccc4c3=O)c3c(n2)-c2cc(Cl)ccc2OC3)cc1 | inactive |
| CCN1CCN(c2ncc3c(n2)CC(c2ccccc2O)CC3=O)CC1 (centres undefined) | inactive |
| COc1cccc(CNC(=O)c2ccc3c(c2)N(Cc2ccc(C(F)(F)F)cc2)C(=O)c2ccccc2S3)c1OC | inactive |
| COc1ccc(-c2nc(Cn3c(=O)cc(C)c4c(C)nn(-c5ccccc5)c43)c(C)o2)c(OC)c1 | inactive |
| COc1ccccc1CNc1ccc(-c2nc(-c3ccccc3C)no2)cc1[N+](=O)[O-] | inactive |
| Cc1ccc(C(=O)Nc2c(C(=O)NC(C)(C)C)oc3ccccc23)cc1 | inactive |
| CCOc1cc(C2C(C(=O)Nc3ccc(OC)cc3)=C(C)Nc3nc(SC)nn32)ccc1O (centres undefined) | inactive |
| COc1ccc(-c2nc(SCC(=O)N3CCCCC3C)n[nH]2)cc1 (centres undefined) | inactive |
| COc1ccc(CCC(=O)NCc2ccc3c(c2)CCN3C(=O)c2ccc(F)cc2)cc1 | inactive |
| Cc1onc(-c2ccc(F)cc2F)c1C(=O)Nc1cccc(C(F)(F)F)c1 | inactive |
| COc1ccc(NC(=O)Cn2c(=O)cc(C)c3c(C)nn(-c4cccc(Cl)c4C)c32)cc1OC | inactive |
| CCOc1ccc(C(=O)c2cn(Cc3ccccc3OC)c3ccc(F)cc3c2=O)cc1 | inactive |
| O=C(NCc1ccc(F)cc1)c1ccc(Cn2c(SCc3ccc(F)cc3)nc3cccnc32)cc1 | inactive |
| O=C(NCCS(=O)(=O)N1CCN(c2ccc(F)cc2)CC1)c1ccccc1Br | inactive |
| O=C(/C=C/c1cn(CC(O)CN2CCc3ccccc32)c2ccccc12)c1ccc(Br)cc1 (centres undefined) | inactive |
| COc1ccc(-c2onc(C)c2C)cc1S(=O)(=O)NCC1CCN(Cc2cccc(F)c2)CC1 | inactive |
| Cc1ccc2c(=O)c(C(=O)c3cccc(Cl)c3)cn(CC(=O)NCc3ccccc3)c2n1 | 10 µM (active) |
| COCCNS(=O)(=O)c1cc(-c2nn3c(C)nnc3c3ccccc23)ccc1C | inactive |
| O=C(CCC1N=C2c3ccccc3N=C(SCc3ccccc3F)N2C1=O)NCCc1ccccc1 (centres undefined) | inactive |
| CN(C)c1ccc(C(CNS(=O)(=O)c2cc(F)ccc2F)N2CCOCC2)cc1 (centres undefined) | inactive |
